rCAG binder – r(CAG) repeat RNA binding | inhibition, % at 3 µM | AID 651821 | TO-PRO-1 dye displacement fluorescence | 370,000 compounds, 1.3% hits;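 active = inhibition above the plate cutoff, the mean of all test compounds on that plate plus 3 SD, cut at about 35% in these data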;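 also: 0% = DMSO alone and 100% = 100 µM mitoxantrone as full dye displacement; higher means more dye released from RNA so lower well fluorescence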
ADAM17 inh – ADAM17 inhibition, QFRET primary screen; inhibition, % at 6.95 µM; P78536; AID 720648; 370,000 compounds, 0.83% hits; recombinant ADAM17, EDANS/DABCYL FRET peptide cleavage;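 active = inhibition above the mean of compounds lying between control limits plus 3 SD, set per campaign, cut at about 8.5% in these data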;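 also: 0% = DMSO-only wells as the low control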
ADAM10 inh – inhibitors of human ADAM10; inhibition, % at 7 µM; 370,000 compounds, 0.62% hits; O14672; recombinant ADAM10, EDANS/DABCYL FRET peptide cleavage, 3 h;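 active = inhibition above a per-campaign cutoff equal to the mean of compounds falling between control-based bounds plus 3 SD, cut at about 20% in these data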;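 also: 0% = DMSO wells while the 100% control is not disclosed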
KLK7 zymogen act – proKLK7 (human) activation, primary screen. activation, % at 7 µM. 370,000 compounds, 0.9% hits. purified proKLK7, EDANS-DABCYL substrate fluorescence; 100% is mature enzyme control, 0% vehicle;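 active = activation above the mean of all tested compounds plus 3 SD, computed per campaign excluding outliers beyond control limits, cut at about 13% in these data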
Target sequence (P49862 whole entry, looked up): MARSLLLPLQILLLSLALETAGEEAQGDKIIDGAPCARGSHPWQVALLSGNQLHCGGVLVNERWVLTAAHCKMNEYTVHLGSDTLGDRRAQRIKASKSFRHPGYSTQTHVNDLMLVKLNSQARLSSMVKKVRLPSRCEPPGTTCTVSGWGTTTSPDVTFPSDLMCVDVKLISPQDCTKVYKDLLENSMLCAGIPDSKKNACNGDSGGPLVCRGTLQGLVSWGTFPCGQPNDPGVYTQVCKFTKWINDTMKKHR
Pemphigus Ab inh – blocks pemphigus antibody binding to human desmoglein-3. P32926. DSG3-coupled beads, scFv-anti-DSG3-GFP binding, flow cytometry; stronger effect = lower value. binding (percent of control), % at 10 µM. 310,000 compounds, 0.48% hits. AID 588358;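 active = binding more than 3 SD below its plate's average and above zero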
MPTP inh – blocks calcium-induced mitochondrial swelling. 360,000 compounds, 1.4% hits. isolated mouse mitochondria, Ca2+ swelling absorbance, 30 min. inhibition, % at 10 µM. AID 602449;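 active = inhibition of 50% or more, scaled per plate between neutral and stimulator controls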;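 also: 0% = DMSO wells given calcium and 100% = 1 mM EGTA wells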
rCAG binder conf – r(CAG) RNA repeat binding, confirmation | shares compounds with rCAG binder | TO-PRO-1 dye displacement fluorescence | inhibition, % at 3 µM | 4,300 compounds, 70% hits | AID 652065;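 active = inhibition above a per-plate cutoff, the mean inhibition of sample wells plus 3 SD, cut at about 35% in these data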;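 also: loss of TO-PRO-1 fluorescence as compound displaces dye from 1x1 AA loop RNA; 0% = DMSO only wells and 100% = 100 µM mitoxantrone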
DNA CAG counter – disrupts DNA CAG TO-PRO-1 complex, flagging rCAG hits. inhibition, % at 3 µM. shares compounds with rCAG binder. 4,300 compounds, 94% hits. d(CAG) DNA oligo TO-PRO-1 dye displacement, fluorescence. AID 652068;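 active = inhibition above its plate's cutoff, the mean test-well inhibition plus 3 SD, cut at about 4.8% in these data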;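 also: 0% = DNA dye mix with DMSO and 100% = 100 µM mitoxantrone; hits displace the dye from DNA and so lower well fluorescence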
An asterisk follows results filed as active; i = inactive; . = not tested or not shown. Compounds with a hit are over-represented: about 4.7% of the library has one in this group of screens.

SMILES	rCAG binder	ADAM17 inh	ADAM10 inh	KLK7 zymogen act	Pemphigus Ab inh	MPTP inh	rCAG binder conf	DNA CAG counter
O=C(NN=Cc1c(F)cccc1F)c1ccccc1NS(=O)(=O)c1cccs1	37.7*	-2.8	-15.3	-0.7	96.4	1.5	20.6	4.6*
O=C(CN1C(=O)S/C(=C\C=C\c2ccccc2)C1=O)Nc1ccccc1C(=O)O	77.1*	-0.4	4.9	0.9	86.8	3.8	84.0*	52.1*
COc1cccc(C(c2c(C)[nH]n(-c3ccccc3)c2=O)c2c(C)[nH]n(-c3ccccc3)c2=O)c1O	38.5*	-2.5	5.9	-0.6	96.2	2.2	33.2	11.7*
Clc1ccc(CN(Cc2ccc(Cl)cc2)c2nn[nH]n2)cc1	38.6*	-4.2	4.2	0.1	100.5	20.0	27.3	5.4*
O=C(O)c1cc(N2N=C(C(F)(F)F)/C(=C/C=C/c3ccco3)C2=O)ccc1Cl	88.8*	4.7	4.0	-0.1	70.5	3.5	93.2*	76.3*
COC/C=C/C1=CC2=CC(=O)C(C)(OC(=O)C3CCCC3)C(=O)C2=CO1 (centres undefined)	50.3*	0.9	6.9	1.1	96.9	-0.7	29.6	15.4*
Cc1ccc(/C=C2\C(=O)ON=C2c2ccccc2)o1	-2.1	-0.4	-18.4	-0.2	120.7	-0.1	.	.
CCOC(=O)c1c(-c2ccc(-c3ccccc3)cc2)csc1NC(=O)C1C2CCC(O2)C1C(=O)O (centres undefined)	50.9*	1.3	0.3	-0.3	105.4	-1.5	67.4*	26.5*
Oc1ccc(N=Nc2c(O)ccc3ccccc23)cc1	41.4*	5.9	14.8	0.2	101.2	45.8	33.6	17.3*
CCn1c(SCC(=O)N2c3ccccc3CC2C)nnc1-c1ccco1 (centres undefined)	-6.2	-3.8	-2.2	-0.1	.	-1.1	.	.
CCNC(=O)c1cc2c(=O)n3cccc(C)c3nc2n(Cc2ccc(C)cc2)c1=N	9.2	-449.2	i	-5.8	104.4	0.5	.	.
Cc1ccc(/C=C2\S/C(=N/S(=O)(=O)c3cccs3)NC2=O)cc1	59.7*	-2.7	6.1	-0.2	127.2	10.8	65.0*	23.8*
CCCCCCCCN1C(=O)[C@@H](CC(=O)NCc2cccc(C(F)(F)F)c2)C[C@@]2(C(=O)OC)C1=C[C@H](C1CCCC1)O[C@@H]2C	0.5	-2.6	-12.0	-0.1	.	.	.	.
CN(C)c1ccc(C=NN2C(=O)CSC2=S)c(Cl)c1	16.3	-14.8	-74.4	-0.7	111.1	0.4	.	.
Cc1n[nH]c(=O)c2c(NC(=O)CSc3c(Cl)cccc3Cl)oc(C)c12	0.8	-2.2	-9.2	0.1	102.6	-1.7	.	.
O=C(O)Cn1cc(/C=c2/sc3nc4ccccc4n3c2=O)c2ccccc21	52.0*	0.3	-2.1	-0.6	101.1	-1.4	90.0*	72.8*
CC(=O)Nc1ccc(S(=O)(=O)Nc2nc3ccccc3nc2Nc2ccc3ccccc3c2)cc1	74.8*	-18.3	-49.4	0.7	130.0	4.6	93.3*	81.6*
Cc1ccc(S(=O)(=O)NC(=O)C2(C)CCN2C(=O)c2ccccc2CCc2ccccc2)cc1 (centres undefined)	48.5*	-3.6	-10.2	0.1	.	0.5	47.7*	14.1*
COc1ccc(S[C@]2(C(=O)N3CCN(c4ncccn4)CC3)CC(=O)N(C(=O)Nc3ccc(C)c(Cl)c3)[C@@H]2c2ccc(OC)cc2)cc1	12.8	-0.7	-0.4	0.1	.	.	.	.
Cc1ccc(S(=O)(=O)Nc2cc(C(=O)Nc3cc(C)cc(C)c3)ccc2Cl)cc1	36.2*	3.6	12.8	0.6	.	-0.1	42.4*	9.8*
N#Cc1c(NC(=O)/C=C/c2ccco2)sc2c1CCCC2	37.9*	-2.1	-11.6	-159.1	95.9	2.1	25.7	13.6*
COc1cc(C(=O)NCc2ccco2)cc(OC)c1OC	-2.4	-1.9	-0.9	0.6	103.6	1.1	.	.
CCN(CC)S(=O)(=O)c1ccc(N/N=C/c2ccccc2OCC(=O)O)c([N+](=O)[O-])c1	74.5*	-2.8	-3.2	0.1	103.7	0.2	74.6*	35.9*
Oc1csc(Cc2nc(-c3ccc4ccccc4c3)cs2)n1	35.6*	-1.0	-7.5	-1.1	93.2	3.1	32.0	17.9*
NC1=NC(=O)/C(=C\c2ccco2)S1	36.9*	-4.4	-1.6	1.1	98.0	2.4	15.4	5.7*
SMILES	rCAG binder	ADAM17 inh	ADAM10 inh	KLK7 zymogen act	Pemphigus Ab inh	MPTP inh	rCAG binder conf	DNA CAG counter
CCCCn1c(N)c(N(CCOC)C(=O)CCCn2c(=O)oc3ccccc32)c(=O)[nH]c1=O	-4.4	1.4	-12.3	-0.6	110.4	-1.2	.	.
COCCCN(C(=O)CSc1nc2ccccc2c(=O)n1C)c1c(N)n(Cc2ccccc2)c(=O)[nH]c1=O	2.5	-12.7	-13.8	0.5	101.5	-1.2	.	.
COc1ccc(-n2c(SCC(=O)Nc3nccs3)nnc2-c2ccccc2)cc1	-1.5	-1.3	-3.9	-0.2	.	0.2	.	.
COc1ccc(S(=O)(=O)Nc2ccc(N3CCOCC3)cc2)cc1[N+](=O)[O-]	-2.4	-3.4	-8.2	-0.5	98.4	0.6	.	.
O=c1[nH]c(-c2ccccc2)cn1C1CCN(Cc2ccc(-c3nc4ccccc4nc3-c3ccccc3)cc2)CC1	10.6	-41.2	-195.8	-8.4	.	.	.	.
Cc1nn(CCCC(=O)NC2CCC(C)CC2)c(=O)c2nn(-c3ccccc3)c(C)c12 (centres undefined)	-8.6	-2.0	-0.7	0.0	102.9	0.1	.	.
CN(C)Cc1c(O)ccc2c(=O)c(-c3ccccc3Cl)c(C(F)(F)F)oc12	-1.6	-8.6	-18.9	7.3	113.7	0.7	.	.
O=C(O)CCCN1C(=O)/C(=C\c2ccco2)SC1=S	7.0	-0.9	-6.4	0.3	95.9	-0.7	.	.
O=C(O)CC/C(=C\c1ccc(Cl)c([N+](=O)[O-])c1)c1nc2ccccc2s1	38.7*	-3.8	0.6	0.3	107.5	1.6	41.1*	10.1*
COc1ccc(-n2c(SCC(=O)Nc3ccc(S(=O)(=O)Nc4nccs4)cc3)nnc2-c2ccccc2)cc1	78.2*	6.4	6.8	0.0	.	.	72.0*	36.6*
Cc1cc(C(=O)O)ccc1-n1c(C)cc(C=C2C(=O)c3ccccc3C2=O)c1C	42.8*	-1.6	-1.1	0.6	103.9	-3.0	41.1*	11.1*
CCOc1ccc(-c2cccc(NS(=O)(=O)c3cc([N+](=O)[O-])ccc3C)c2)nn1	37.8*	1.2	-4.5	0.6	94.0	0.7	42.9*	13.0*
COc1cc2c(cc1OC)C(O)=CC(=O)C2=O	32.3	-2.6	-7.2	1.1	110.7	-0.6	.	.
Cc1cc(NC(=S)N(Cc2ccc(Cl)cc2)Cc2ccc(C(=O)O)cc2)ccc1Cl	69.4*	2.4	8.0	0.6	108.0	-3.4	82.6*	46.8*

Screening data (PubChem BioAssay)
